In the library only some 2% were active in any assay of this set; here they are far more common.
NadD block: blocks S. aureus nicotinate mononucleotide adenylyltransferase | purified NadD enzyme, colorimetric absorbance read-out | inhibition, % at 20 µM | 360,000 compounds, 0.78% hits | AID 602399; in the data active = inhibition above about 26%
HGIII-sPLA2 inh: Blocks human group III sPLA2 activity | QFRET BODIPY PC-A2 liposome hydrolysis, fluorescence | inhibition, % at 12.2 µM | 370,000 compounds, 0.56% hits | Q9NZ20;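 active = inhibition above mean plus 3 SD of compounds lying within the high and low control bounds, cut at about 19% in these data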
Neddylation inh: blocks human cullin neddylation. P61081+Q13564. inhibition, % at 25 µM. TR-FRET cullin neddylation, biochemical. 360,000 compounds, 0.58% hits; in the data active = inhibition above about 36%
ARNT TACC3 PPI: ARNT/TACC3 interaction disruption; Q9Y6A5; AlphaScreen His-ARNT PAS-B/GST-TACC3 binding, luminescence; TACC3 fragment carries E629A point mutation; inhibition, % at 9.99 µM; 390,000 compounds, 0.66% hits; AID 623870;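 active = mean inhibition of replicates at least 50% and at least half of replicates each reaching 50%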
DAGLB inh: blocks human DAGLB lipase activity; Q8NCG7; HEK293T DAGLB membrane lysate, EnzChek fluorogenic substrate; inhibition, % at 5.17 µM; 340,000 compounds, 0.059% hits; in the data active = inhibition above about 34%
Target sequence (Q8NCG7 whole entry, looked up): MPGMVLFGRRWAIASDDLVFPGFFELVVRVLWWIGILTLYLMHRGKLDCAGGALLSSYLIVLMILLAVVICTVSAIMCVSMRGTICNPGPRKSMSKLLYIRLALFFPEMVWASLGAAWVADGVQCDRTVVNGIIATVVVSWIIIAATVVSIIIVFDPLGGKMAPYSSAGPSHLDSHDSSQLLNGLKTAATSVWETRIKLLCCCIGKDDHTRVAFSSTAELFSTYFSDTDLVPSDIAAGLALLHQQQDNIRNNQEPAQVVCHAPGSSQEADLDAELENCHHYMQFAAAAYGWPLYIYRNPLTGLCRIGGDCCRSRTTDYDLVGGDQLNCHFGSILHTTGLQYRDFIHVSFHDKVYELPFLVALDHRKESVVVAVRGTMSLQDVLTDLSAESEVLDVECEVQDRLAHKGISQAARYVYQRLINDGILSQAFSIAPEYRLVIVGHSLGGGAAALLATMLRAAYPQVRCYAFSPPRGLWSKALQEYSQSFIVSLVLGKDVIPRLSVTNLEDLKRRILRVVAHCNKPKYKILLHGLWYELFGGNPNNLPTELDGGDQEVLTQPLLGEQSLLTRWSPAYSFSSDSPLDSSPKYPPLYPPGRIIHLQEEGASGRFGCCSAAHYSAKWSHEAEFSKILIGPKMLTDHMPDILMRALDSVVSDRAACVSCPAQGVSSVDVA
Of the large screens only hits and unclear results are named; the others gave an inactive call.

CCOc1ccc(N2C(=O)/C(=C\c3cccs3)C(=O)NC2=S)cc1	none (no result: NadD block, Neddylation inh, ARNT TACC3 PPI, DAGLB inh)
CCCCn1c(O)c(/C=N/NC(=O)c2ccncc2)c(=O)[nH]c1=O	ARNT TACC3 PPI 66
Cc1cc(C)c(-n2c(O)c(/C=N/NC(=O)c3ccncc3)c(=O)[nH]c2=O)c(C)c1	ARNT TACC3 PPI 64 (no result: DAGLB inh)
O=c1[nH]c(=O)n(CCC2=CCCCC2)c(O)c1/C=N/Nc1ccccc1	none
O=C(N/N=C/c1c(O)n(Cc2ccc(F)cc2)c(=S)[nH]c1=O)c1ccncc1	ARNT TACC3 PPI 61
O=C(N/N=C/c1c(O)n(C2CCCCC2)c(=S)[nH]c1=O)c1ccccc1O	none (not shown: Neddylation inh)
COC(=O)[C@@H]1[C@@H](CO)[C@@H]2Cn3c(cccc3=O)[C@H]1N2C(=O)C1CCC1	none (no result: NadD block, HGIII-sPLA2 inh, Neddylation inh, DAGLB inh)
COc1ccc(-c2cc(=NCCCCCC(=O)O)c3cc(C)ccc3o2)cc1	ARNT TACC3 PPI 61
COC(=O)[C@@H]1[C@@H](CO)[C@@H]2Cn3c(ccc(-c4cccc(F)c4)c3=O)[C@H]1N2Cc1ccccc1	none (no result: NadD block, HGIII-sPLA2 inh, Neddylation inh, DAGLB inh)
CCOc1ccc(N2C(=O)/C(=C/c3ccco3)C(=O)NC2=S)cc1	NadD block 87 (no result: HGIII-sPLA2 inh)
Cc1nc2ccccc2c(=O)n1-c1ccc(Br)cn1	none (no result: DAGLB inh)
O=C(O)[C@@H]1[C@@H](CO)[C@@H]2Cn3c(ccc(-c4ccncc4)c3=O)[C@H]1N2C(=O)C1CCC1	none (no result: NadD block, HGIII-sPLA2 inh, Neddylation inh, DAGLB inh)
O=C(O)c1ccc2c(c1)C1C(Cl)C(Sc3ccccc3[N+](=O)[O-])CC1C(c1cccc([N+](=O)[O-])c1)N2 (stereo not given)	NadD block 33 (no result: HGIII-sPLA2 inh)
COC(=O)[C@H]1[C@H](CO)[C@H]2Cn3c(ccc(-c4ccccc4OC)c3=O)[C@@H]1N2Cc1ccccc1	none (no result: NadD block, HGIII-sPLA2 inh, Neddylation inh, DAGLB inh)
COc1ccc(C=C2C(=O)NC(=S)NC2=O)cc1	none
O=c1[nH]c(=S)n(C2CC2)c(O)c1/C=N/Nc1cccc2ccccc12	NadD block 30
O=C(N/N=C/c1c(O)n(C2CCCCC2)c(=S)[nH]c1=O)c1ccccc1	none
O=C(Cc1ccccn1)N1CCCCN2[C@@H](CO)[C@@H](c3ccc(-c4ccccc4)cc3)[C@@H]2C1	none (no result: NadD block, HGIII-sPLA2 inh, Neddylation inh, DAGLB inh)
COC(=O)[C@@H]1[C@@H](CO)[C@@H]2Cn3c(ccc(-c4ccc(OC)cc4)c3=O)[C@H]1N2C(=O)c1ccccc1F	none (no result: NadD block, HGIII-sPLA2 inh, Neddylation inh, DAGLB inh)
Cc1nc2ccccc2c(=O)n1/N=C/c1cc(Br)cc(Br)c1O	Neddylation inh 72
Cc1cccc(N2C(=O)NC(=O)/C(=C\c3ccc4c(c3)CCCN4Cc3ccccc3)C2=O)c1	NadD block 38
CCCN1[C@@H]2Cn3c(ccc(-c4ccc(F)cc4)c3=O)[C@H]1[C@@H](C(=O)OC)[C@@H]2CO	none (no result: NadD block, HGIII-sPLA2 inh, Neddylation inh, DAGLB inh)
O=C(Cc1ccncc1)N1CCCCN2[C@H](CO)[C@H](c3ccc(C#Cc4ccccc4F)cc3)[C@@H]2C1	none (no result: NadD block, HGIII-sPLA2 inh, Neddylation inh, DAGLB inh)
O=C(N/N=C/C1C(=O)NC(=S)N(c2ccccc2)C1=O)c1cc(Br)c(O)c(Br)c1 (stereo not given)	ARNT TACC3 PPI 65
Cc1c(N=Nc2c(O)n(Cc3ccccc3)c(=O)[nH]c2=O)c(=O)n(-c2ccccc2)n1C	ARNT TACC3 PPI 62
Cc1ccc(-c2cc(-c3ccc(C)cc3)[n+](-c3ccccc3)c(-c3ccc(C)cc3)c2)cc1	Neddylation inh 45 (no result: HGIII-sPLA2 inh)
CC(C)c1ccc(-n2c(O)c(/C=N/NC(=O)c3ccncc3)c(=O)[nH]c2=O)cc1	ARNT TACC3 PPI 61
COc1ccc2nc(/N=C/c3c(O)n(-c4cccc(Cl)c4)c(=O)[nH]c3=O)sc2c1	ARNT TACC3 PPI 79
CC(C)c1ccc(-n2c(O)c(/C=N/NC(=O)c3ccccc3O)c(=O)[nH]c2=S)cc1	ARNT TACC3 PPI 85
CCC(=O)N1[C@@H]2c3ccc(-c4ccc(F)cc4)c(=O)n3C[C@H]1[C@H](CO)[C@H]2C(=O)OC	none (no result: NadD block, HGIII-sPLA2 inh, Neddylation inh, DAGLB inh)
Cn1c(=O)c2c(nc(N/N=C/c3c(O)n(-c4ccccc4)c(=S)[nH]c3=O)n2C)n(C)c1=O	ARNT TACC3 PPI 58
COc1ccc(-c2cc(=Nc3cccc(C(=O)O)c3)c3cc(C)ccc3o2)cc1	none (not shown: Neddylation inh)
Cc1ccc(OP2(=O)Nc3cc(C)c(C)cc3S2)cc1 (stereo not given)	ARNT TACC3 PPI 46
C[n+]1c(-c2ccccc2)c2cc(N)ccc2c2ccc(N)cc21	ARNT TACC3 PPI 47
O=c1[nH]c(=O)n(CCC2=CCCCC2)c(O)c1/C=N/Nc1cccc2ccccc12	NadD block 31
O=C1NC(=S)NC(=O)C1=Cc1cccc2cc3ccccc3cc12	ARNT TACC3 PPI 21
O=C(O)c1cccc2c1NC(c1cccc([N+](=O)[O-])c1)C1CC(Sc3ccccc3[N+](=O)[O-])C(Cl)C21 (stereo not given)	NadD block 60
CCCNC(=O)N1[C@@H]2c3ccc(-c4ccccc4OC)c(=O)n3C[C@H]1[C@H](CO)[C@H]2C(=O)O	none (no result: NadD block, HGIII-sPLA2 inh, Neddylation inh, DAGLB inh)
Cc1ccccc1-n1c(O)c(/C=N/NC(=O)c2ccncc2)c(=O)[nH]c1=O	ARNT TACC3 PPI 71
Cc1ccc(-c2cc(-c3ccccc3)cc(-c3ccccc3)[n+]2-c2ccccc2)cc1	none
O=C1NC(=O)C(Nc2ccccc2)C(=O)N1	ARNT TACC3 PPI 33
CN(C)C(=O)[C@@H]1[C@@H](CO)[C@@H]2Cn3c(cccc3=O)[C@H]1N2CC1CC1	none (no result: NadD block, HGIII-sPLA2 inh, Neddylation inh, DAGLB inh)
COC(=O)[C@@H]1[C@@H](CO)[C@@H]2Cn3c(ccc(-c4ccccc4F)c3=O)[C@H]1N2CC1CCCC1	none (no result: NadD block, HGIII-sPLA2 inh, Neddylation inh, DAGLB inh)
O=c1[nH]c(=O)n(-c2cccc(Cl)c2)c(O)c1/C=N/c1ccccn1	none
CC=Cc1ccc2n(c1=O)C[C@H]1[C@H](CO)[C@@H](C(=O)N(C)C)[C@@H]2N1C (mixture of isomers)	none (no result: NadD block, HGIII-sPLA2 inh, Neddylation inh, DAGLB inh)
CCn1c(O)c(/C=N/NC(=O)c2ccncc2)c(=O)[nH]c1=S	none (no result: ARNT TACC3 PPI)
CCN(CC)C(=O)c1ccc2c(c1)C1C(Cl)C(Sc3ccccc3[N+](=O)[O-])CC1C(C(=O)O)N2 (stereo not given)	none (no result: HGIII-sPLA2 inh)
COC(=O)[C@@H]1[C@@H](CO)[C@@H]2Cn3c(ccc(-c4ccccc4F)c3=O)[C@H]1N2Cc1ccccc1	ARNT TACC3 PPI active (no result: NadD block, HGIII-sPLA2 inh, Neddylation inh, DAGLB inh)
CCN1CCN(c2ccc(N)cc2C)CC1	ARNT TACC3 PPI 48
Cn1cccc1/C=C1/C(=O)NC(=S)N(Cc2ccc(F)cc2)C1=O	NadD block 45
O=C1NC(=O)C(=Cc2ccc(-c3cc(Cl)ccc3[N+](=O)[O-])o2)C(=O)N1	NadD block 38
CC1=C(O)C(=O)C=C2C1=CC=C1C2(C)CCC2(C)C3CC(C)(C(=O)O)CCC3(C)CCC12C (stereo not given)	NadD block 47
CCN(CC)C(=O)c1ccc2c(c1)C1C=CCC1C(C(=O)O)N2 (stereo not given)	ARNT TACC3 PPI 13
CCn1c(O)c(/C=N/NC(=O)c2ccccc2)c(=O)n(CC)c1=S	none (no result: ARNT TACC3 PPI, DAGLB inh)
Cc1ccc(N2C(=O)NC(=O)/C(=C\c3cnc(-c4ccccc4)nc3)C2=O)cc1	none
COC(=O)[C@@H]1[C@@H](CO)[C@@H]2Cn3c(ccc(-c4ccccc4F)c3=O)[C@H]1N2Cc1cccnc1	none (no result: NadD block, HGIII-sPLA2 inh, Neddylation inh, DAGLB inh)
Clc1cccc(N2Cc3cc(-c4ccccc4)ccc3-n3nncc3C2)c1	NadD block 33 (no result: ARNT TACC3 PPI, DAGLB inh)
